Drawing on PubChem BioAssay (NCATS), this text covers Potency for 32 compounds.

Records with an inconclusive call do not appear. Entries that show only a call come without a potency. Activity calls are given as the source filed them. Calls follow the shape of the dose curve; as a rule, active = well fitted cell-killing curve with a large enough effect; inconclusive = small, poorly fitted or top-dose-only effect, or effect the other way; inactive = flat fitted curve, though single readings scatter.

One test concerns Hek293T. Nature of the test: Primary qHTS to identify gynecologic anti-cancer compounds using libraries of approved drugs and bioactive compounds (AID 1345084). Also: nearly all actives have a fitted effect of over 55% in size. The conditions noted are these: Gynecologic cancer cell panel viability, ATPlite luminescence, 48 h, control line for the selectivity index; series mostly up to 57.5 µM. In short, it runs like this:
(§1)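 Cells, 1,000 per well, plated 16 h, then exposed 48 h at 37 C to compounds. Viability by ATPlite luminescence after 15 min at room temperature.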
(In general: In qHTS, concentration-response curves come from the screen itself.)
Turning to `CN(C)C(=N)N=C(N)N`, the Potency entry was “inactive”.
Still for that read-out and setting: the same measure for `CC12CC3CC(C)(C1)CC(N)(C3)C2`: “inactive”; for `Clc1ccc2c(c1)C(N1CCNCC1)=Nc1ccccc1O2`: “inactive”; for `CCOC(=O)Nc1ccc(NCc2ccc(F)cc2)nc1N`: “inactive”.
As to `NCCCCCC(=O)O`, the Potency entry is “inactive”.
On to `O=C(c1ccc(OCCN2CCCCC2)cc1)c1c(-c2ccc(O)cc2)sc2cc(O)ccc12`, for which the Potency result was “inactive”.
As for `C[C@H]1c2cccc(O)c2C(O)=C2C(=O)[C@]3(O)C(O)=C(C(N)=O)C(=O)[C@@H](N(C)C)[C@@H]3[C@@H](O)[C@@H]21`, the Potency result was “inactive”.
Same read-out and setting: to `Cn1c(=O)c2c(ncn2C)n(C)c1=O` belongs “inactive”; to `CS(=O)(=O)Nc1ccc([N+](=O)[O-])cc1Oc1ccccc1`, “inactive”; to `Cn1cnc2c1c(=O)[nH]c(=O)n2C`, “inactive”.
As to `O=c1c(O)c(-c2ccc(O)c(O)c2)oc2cc(O)cc(O)c12`, the Potency entry is “inactive”.
On to `CN(C)c1nc(N(C)C)nc(N(C)C)n1`, for which the Potency entry was “inactive”.
The same measure, in the same setting: to `CC(C(=O)O)c1cccc(C(=O)c2ccccc2)c1` (centres undefined) belongs “inactive”; to `CCCNCC(O)COc1ccccc1C(=O)CCc1ccccc1` (centres undefined), “inactive”.
The same measure, in the same setting: to `Clc1ccc(C(c2ccccc2Cl)C(Cl)Cl)cc1` (centres undefined) belongs “inactive”; to `Nc1ccn([C@H]2CC[C@@H](CO)O2)c(=O)n1`, “inactive”.
Turning to `NS(=O)(=O)c1cc2c(cc1Cl)NCNS2(=O)=O`, the Potency entry was “inactive”.
Same read-out and setting: the same measure for `Nc1nc2c(ncn2COC(CO)CO)c(=O)[nH]1`: “inactive”.
The same measure, in the same setting: the same measure for `NC(=O)NO`: “inactive”.
The same measure, in the same setting: the same measure for `CC(C)NCC(O)COc1ccc(CCOCC2CC2)cc1` (centres undefined): “inactive”.
For `COc1ccc(CCN(C)CCCC(C#N)(c2ccc(OC)c(OC)c2)C(C)C)cc1OC` (centres undefined), the Potency result is “inactive”.
On the same count and under the same terms, the same measure for `C[C@@H]1CC(=O)NN=C1c1ccc(NN=C(C#N)C#N)cc1`: “inactive”.
Still for that read-out and setting: the same measure for `CS(=O)(=O)CCNCc1ccc(-c2ccc3ncnc(Nc4ccc(OCc5cccc(F)c5)c(Cl)c4)c3c2)o1`: “inactive”; for `COc1nc(C)nc(Cl)c1NC1=NCCN1`: “inactive”; for `Cc1ccc(-c2cc(C(F)(F)F)nn2-c2ccc(S(N)(=O)=O)cc2)cc1`: “inactive”.
Still for that read-out and setting: the same measure for `O=C1N(c2ccccc2)c2ccccc2C1(Cc1ccncc1)Cc1ccncc1`: “inactive”; for `CN1C(C(=O)Nc2ccccn2)=C(O)c2ccccc2S1(=O)=O`: “inactive”.
`Cc1cnc(C(=O)NCCc2ccc(S(=O)(=O)NC(=O)NC3CCCCC3)cc2)cn1`: the Potency entry was “inactive”.
The same measure, in the same setting: to `CCc1cccc2c3c([nH]c12)C(CC)(CC(=O)O)OCC3` (centres undefined) belongs “inactive”; to `O=C1Cc2cc(CCN3CCN(c4nsc5ccccc45)CC3)c(Cl)cc2N1`, “inactive”.
Still for that read-out and setting: the same measure for `Cc1cn([C@H]2C=C[C@@H](CO)O2)c(=O)[nH]c1=O`: “inactive”.
The same measure, in the same setting: to `CC(C)(C)C(=O)Oc1ccc(S(=O)(=O)Nc2ccccc2C(=O)NCC(=O)O)cc1` belongs “inactive”.

For the next test, the system named is JEG-3. The test is described as above. Conditions: Gynecologic cancer cell panel viability, ATPlite luminescence, 48 h; series mostly up to 57.5 µM. The procedure, abridged:
as §1
For orientation: Cellular ATP, detected with luciferase, serves as a proxy for viable cell number.
`CN(C)C(=N)N=C(N)N`: the Potency result is “inactive”.
The same measure, in the same setting: the same measure for `CC12CC3CC(C)(C1)CC(N)(C3)C2`: “inactive”.
As for `Clc1ccc2c(c1)C(N1CCNCC1)=Nc1ccccc1O2`, the Potency entry was “inactive”.
The same measure, in the same setting: to `CCOC(=O)Nc1ccc(NCc2ccc(F)cc2)nc1N` belongs “inactive”; to `NCCCCCC(=O)O`, “inactive”.
On to `O=C(c1ccc(OCCN2CCCCC2)cc1)c1c(-c2ccc(O)cc2)sc2cc(O)ccc12`, for which the Potency entry was “inactive”.
On the same count and under the same terms, the same measure for `C[C@H]1c2cccc(O)c2C(O)=C2C(=O)[C@]3(O)C(O)=C(C(N)=O)C(=O)[C@@H](N(C)C)[C@@H]3[C@@H](O)[C@@H]21`: “inactive”; for `Cn1c(=O)c2c(ncn2C)n(C)c1=O`: “inactive”.
Still for that read-out and setting: to `CS(=O)(=O)Nc1ccc([N+](=O)[O-])cc1Oc1ccccc1` belongs “inactive”; to `Cn1cnc2c1c(=O)[nH]c(=O)n2C`, “inactive”; to `O=c1c(O)c(-c2ccc(O)c(O)c2)oc2cc(O)cc(O)c12`, “inactive”.
The same measure, in the same setting: the same measure for `CN(C)c1nc(N(C)C)nc(N(C)C)n1`: “inactive”; for `CC(C(=O)O)c1cccc(C(=O)c2ccccc2)c1` (centres undefined): “inactive”.
With `CCCNCC(O)COc1ccccc1C(=O)CCc1ccccc1` (centres undefined), the Potency result was “inactive”.
Same read-out and setting: to `Clc1ccc(C(c2ccccc2Cl)C(Cl)Cl)cc1` (centres undefined) belongs “inactive”.
On the same count and under the same terms, the same measure for `Nc1ccn([C@H]2CC[C@@H](CO)O2)c(=O)n1`: “inactive”; for `NS(=O)(=O)c1cc2c(cc1Cl)NCNS2(=O)=O`: “inactive”.
For `Nc1nc2c(ncn2COC(CO)CO)c(=O)[nH]1`, the Potency entry is “inactive”.
Same read-out and setting: to `NC(=O)NO` belongs “inactive”; to `CC(C)NCC(O)COc1ccc(CCOCC2CC2)cc1` (centres undefined), “inactive”.
Still for that read-out and setting: to `COc1ccc(CCN(C)CCCC(C#N)(c2ccc(OC)c(OC)c2)C(C)C)cc1OC` (centres undefined) belongs “inactive”; to `C[C@@H]1CC(=O)NN=C1c1ccc(NN=C(C#N)C#N)cc1`, “inactive”; to `CS(=O)(=O)CCNCc1ccc(-c2ccc3ncnc(Nc4ccc(OCc5cccc(F)c5)c(Cl)c4)c3c2)o1`, “inactive”.
Turning to `COc1nc(C)nc(Cl)c1NC1=NCCN1`, the Potency entry is “inactive”.
Still for that read-out and setting: to `Cc1ccc(-c2cc(C(F)(F)F)nn2-c2ccc(S(N)(=O)=O)cc2)cc1` belongs “inactive”; to `O=C1N(c2ccccc2)c2ccccc2C1(Cc1ccncc1)Cc1ccncc1`, “inactive”; to `CN1C(C(=O)Nc2ccccn2)=C(O)c2ccccc2S1(=O)=O`, “inactive”.
The same measure, in the same setting: to `Cc1cnc(C(=O)NCCc2ccc(S(=O)(=O)NC(=O)NC3CCCCC3)cc2)cn1` belongs “inactive”.
Still for that read-out and setting: the same measure for `CCc1cccc2c3c([nH]c12)C(CC)(CC(=O)O)OCC3` (centres undefined): “inactive”.
Turning to `O=C1Cc2cc(CCN3CCN(c4nsc5ccccc45)CC3)c(Cl)cc2N1`, the Potency result is “inactive”.
The same measure, in the same setting: the same measure for `Cc1cn([C@H]2C=C[C@@H](CO)O2)c(=O)[nH]c1=O`: “inactive”; for `CC(C)(C)C(=O)Oc1ccc(S(=O)(=O)Nc2ccccc2C(=O)NCC(=O)O)cc1`: “inactive”.
